High-throughput results (PubChem)
Shiga toxin inh: blocks Shiga toxin action in Vero cells | Vero cells, Shiga toxin protein synthesis inhibition reporter | inhibition, % at 38.7 µM | actives 9.2% (n = 290,000); in the data active means inhibition mostly above about 28%, no sharp cut-off; inactive means mostly below about 43%; further: 0% is about no effect
Giardia FBPA inh: Giardia lamblia aldolase inhibition; A8B2U2; purified Giardia FBPA; Potency, µM (top dose mostly 59.6 µM), for the others: at the highest dose activity, negative = inhibition, most hits filed as inhibitors; actives 0.71% (n = 290,000); further: potency means the concentration at half of the fitted maximal effect; on the % scale 0 is the no-effect control and ±100 the full control effect; nearly all actives have a fitted effect of over 55% in size
Target sequence (A8B2U2 whole entry, looked up): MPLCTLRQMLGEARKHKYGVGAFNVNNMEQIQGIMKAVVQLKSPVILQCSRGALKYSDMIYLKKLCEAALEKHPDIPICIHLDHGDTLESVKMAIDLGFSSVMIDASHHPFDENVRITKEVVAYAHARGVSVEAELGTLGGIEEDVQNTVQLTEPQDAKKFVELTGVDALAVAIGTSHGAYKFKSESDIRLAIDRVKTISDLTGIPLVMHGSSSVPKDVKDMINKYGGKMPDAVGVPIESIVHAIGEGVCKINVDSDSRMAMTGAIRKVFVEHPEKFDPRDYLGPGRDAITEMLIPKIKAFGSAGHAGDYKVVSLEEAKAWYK
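Giardia FBPA (40 nM reagent) was preincubated 10 min at RT with compound (up to 57.5 uM final), then substrate plus GAPDH/TPI/NAD/arsenate coupling system with diaphorase/resazurin was added; resorufin fluorescence (525/598 nm) was read after 20 min.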
NS1 function inh: inhibitors of influenza NS1 protein function | Potency, µM (series often up to 46.1 µM), for the others: top-dose activity, positive = more growth | actives 0.4% (n = 270,000) | AID 2326; calls by dose curve; further: potency means the concentration at half of the fitted maximal effect; actives are rising curves; nearly all actives have a fitted effect of over 50% in size
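In this qHTS, NS1 from influenza A is expressed in budding yeast, where it slows growth. Cells are switched from glucose to 2% galactose medium (pH 6.0, -URA), treated with compound, and growth recovery is read at OD600.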
CHX counter: counter-screen for Shiga toxin inhibitors: cycloheximide protein synthesis inhibition | max response, % | cell reporter, cycloheximide protein synthesis inhibition counterscreen | actives 12% (n = 300,000) | AID 2314; in the data active means max response mostly above about 13%, no sharp cut-off; inactive means mostly below about 14%; further: read at 38.3 µM for the half of the compounds with a filed dose; 0% is about no effect
Pf growth 48h: inhibits P. falciparum growth in the first generation, 48 h | AID 504832 | Potency, µM (top dose mostly 28.7 µM), for the others: at the top dose activity change, negative = inhibition, usual class: inhibitors | actives 5.9% (n = 310,000) | P. falciparum luciferase growth in erythrocytes, 48 h; further: potency means the concentration at half of the fitted maximal effect; on the % scale 0 is the no-effect control and ±100 the full control effect
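Luciferase-expressing parasites in RBCs, 2% Hct / 0.1% parasitemia final; RPMI 1640 + 0.5% Albumax; 37 C, 5% CO2, one generation; luminescence read-out, lower signal = inhibition.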
Pf growth 96h: inhibits malaria parasite growth, 96 h | actives 6.9% (n = 320,000) | P. falciparum luciferase reporter growth, 96 h | AID 504834 | Potency, µM (doses to about 28.7 µM), for the others: at the top dose activity change, negative = inhibition, hits mostly inhibitors; further: potency means the concentration at half of the fitted maximal effect; on the % scale 0 is the no-effect control and ±100 the full control effect
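Luminescence readout: decreased luciferase signal marks inhibited growth of reporter-expressing P. falciparum in infected red cells (2% hematocrit, 0.05% parasitemia final), exposed to compound two generations (96 h, 37 C, 5% CO2).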
* hit, by the source's call; i = inactive; ? = inconclusive; nt = no result shown. Hits are enriched below; roughly 21% of the tested compounds scored in any of these assays. Unless noted, the call rests on the fitted dose curve; in most records, active means well fitted curve in the direction sought with a large enough effect; inconclusive means small, poorly fitted or top-dose-only effect, or another doubt; inactive means no such curve, though single readings can be large; an effect the other way counts as inactive or inconclusive.

SMILES	Shiga toxin inh	Giardia FBPA inh	NS1 function inh	CHX counter	Pf growth 48h	Pf growth 96h
O=C(N/N=C/c1cccc(OCc2ccccc2)c1)c1cccs1	75*	-11%	-47%	30*	?	?
O=C(COc1ccc(Cl)cc1Cl)Nc1ccc(Cl)cn1	92*	1%	-7%	30*	nt	?
CCOc1ccc(C(=O)NCC(=O)Nc2ccc(N3CCOCC3)cc2)cc1OCC	124*	2%	22%	21*	i	137%
O=C(CN1C(=O)COc2ccc(S(=O)(=O)N3CCCCCC3)cc21)NCc1ccc(F)cc1	-5	-3%	1%	2	?	?
O=C(N1CCCCC1)C1(c2ccccc2)CCOCC1	23	-2%	?	4	-5%	12µM*
CC(C)NC(=O)CSCc1c(F)cccc1Cl	9	-6%	8%	8.4*	6%	34%
Cc1cccc(C)c1NC(=S)N=Nc1c(O)n(C)c2ccc(S(=O)(=O)N3CCOCC3)cc12	-12	-18%	5%	-5	?	?
Cc1ccc(NC(=S)NCCC2=CCCCC2)cc1	89*	3%	nt	34*	-26%	?
CCOc1ccc2c(c1)OC(c1ccccc1)(C(F)(F)F)NC2=O (stereo unspecified)	-4	4%	21%	-4	1.7µM*	0.23µM*
CCN(CC)CCC(=O)N1c2ccccc2Sc2ccc(Cl)cc21	nt	nt	nt	nt	?	1.7µM*
Cc1cccc(C(=O)O)c1NC(=O)Cc1cccc2ccccc12	-10	15%	6%	-3	-11%	0%
Cc1ccc(/C(N)=N/OC(=O)Cc2cccc3ccccc23)cc1	2	0%	nt	-4	-7%	-21%
COc1ccc(NC(=O)NNC(=O)COc2ccc3ccccc3c2)cc1OC	-6	-3%	-2%	0	16%	15%
COc1ccc(C(=O)Nc2ccccc2C(=O)NCCN2CCOCC2)cc1OC	-9	0%	1%	-3	47%	3%
CN(C)S(=O)(=O)c1cccc(NC(=O)c2cccc(S(=O)(=O)N3CCc4ccccc43)c2)c1	nt	nt	nt	nt	5.9µM*	9.3µM*
CCN(CC)S(=O)(=O)c1ccc(NC(=O)CCN2C(=O)C3CC=CCC3C2=O)cc1 (stereo unspecified)	nt	nt	nt	nt	-15%	?
CCOC(=O)Cc1csc(NC(=S)NC(=O)c2ccccc2Br)n1	14	7%	-21%	20*	23%	-26%
CC(=O)Nc1ccc(NC(=O)CSc2ccccn2)cc1	9	4%	20%	10	10%	273%
O=c1c2ccccc2cnn1-c1nc2ccccc2[nH]1	-35	-14%	nt	-10	-31%	-41%
Cc1cc(C)c(OCC(=O)Nc2nnn(C)n2)c(Br)c1	2	2%	-9%	-3	-21%	15%
CC(C)Cn1c(SCC(=O)N2CC(=O)Nc3ccccc32)nc2ccccc21	-11	3%	-16%	-4	?	?
CC(C)[C@@H](C(=O)N1CCCC1)N1C(=O)N2CCc3c([nH]c4ccccc34)[C@@]2(C)C1=O	-4	-3%	-9%	1	?	10µM*
C[As+](C)(c1ccc(Br)c([N+](=O)[O-])c1)c1ccc(Br)c([N+](=O)[O-])c1.O=[N+]([O-])O	nt	nt	-3%	nt	nt	nt
CN(C)CC(O)CN(c1ccccc1)c1ccccc1 (stereo unspecified)	11	1%	1%	-1	7%	10%
Cc1cc(C)c(CN2CCN(Cc3ccc(C)o3)C(CCO)C2)c(-n2cccn2)c1 (stereo unspecified)	12	6%	0%	9	-17%	?
SMILES	Shiga toxin inh	Giardia FBPA inh	NS1 function inh	CHX counter	Pf growth 48h	Pf growth 96h
COc1ccc(CN2C(=NC(=O)C3CCCCC3)SC3CS(=O)(=O)CC32)cc1 (stereo unspecified)	-7	nt	-5%	-5	?	15µM*
Cc1cc(C)n2c(SCc3ccc(Br)cc3)nnc2n1	35	-12%	-39%	11*	-4%	-21%
COCCN1CCn2c(nc3cc([N+](=O)[O-])ccc32)C1	-4	-3%	-59%	-3	76%	5%
O=C(O)Cn1c(SCCOc2ccc(Cl)cc2)nc2ccccc21	-15	-16%	11%	-2	1%	?
OCc1cc([C@@H](O)CNCCCCCCOCCCCc2ccccc2)ccc1O	nt	-1%	nt	nt	nt	nt
COc1cc2c(C(=O)N(C)c3ccc(F)cc3)cn(C)c(=O)c2cc1OC	-2	2%	-2%	2	15%	?
N#C/C(=C(/O)c1cccc(F)c1)c1nc2ccccc2s1	8	-15%	-34%	12*	67%	111%
O=C(Nc1cccc2ccccc12)N(CCO)C1CCS(=O)(=O)C1 (stereo unspecified)	-3	1%	6%	-2	29%	5%
CCOC(=O)C1CCN(C(=O)C2CCN(S(=O)(=O)c3cccc4nsnc34)CC2)CC1	17	nt	-4%	-1	-23%	?
C1=C(c2ccccc2)CCNC1	-10	3%	5%	1	6%	22%
O=c1[nH]c(=S)n(-c2ccc(Cl)cc2)c(O)c1C=Nc1ccc(N2CCOCC2)cc1	-17	-12%	8%	-3	3%	?
CC(C(=O)OCc1nnc(-c2ccccc2)o1)N1C(=O)C2CCCCC2C1=O (stereo unspecified)	70*	-5%	nt	37*	55%	160%
CCCC(=O)Nc1ccc(-c2ccc(NC(=O)CCC)cc2)cc1	31	-1%	1%	3	15%	41%
COc1ccc(-n2c(C)c3c(OC)cccc(=O)c3c2C)cc1	5	-18%	-1%	1	?	10µM*
Cc1ccc(C(=O)N(CCc2ccccc2)Cc2ccccc2)cc1S(=O)(=O)N1CCCCC1	nt	nt	nt	nt	13µM*	8.3µM*
CCc1ccc2[nH]c(C(=O)Nc3ccc(C)c(F)c3)cc2c1	39*	-4%	-6%	17*	?	?
C/C(=N/Nc1ccccc1C(=O)O)c1cccs1	28	20%	-98%	20*	6%	?
Cc1ccc2nc(NC(=O)C3CC(=O)N(Cc4ccco4)C3)sc2c1 (stereo unspecified)	25	3%	nt	19*	?	32%
O=C(Nc1ccn(-c2ccccc2)n1)c1ccccc1Br	50*	-15%	-9%	38*	111%	186%
COc1ccc(Cn2nnnc2C(c2cc3cccc(C)c3[nH]c2=O)N2CCOCC2)cc1 (stereo unspecified)	35*	8%	-5%	20	9%	?
Cc1ccc(C2=NN(C(=S)Nc3ccccc3)C(c3ccco3)C2)cc1 (stereo unspecified)	71*	-6%	?	39*	45%	9.3µM*
COc1ccccc1/C=N/Nc1cc(C)nc2ccc(C)cc12	nt	2%	-22%	26*	-41%	?
COc1ccc(/C(N)=N/OC(=O)c2ccc(Br)o2)cc1	84*	-6%	-16%	31	150%	-4%
CCOC(=O)c1oc2cccc(O)c2c1CN(Cc1ccccc1)C(C)=O	-3	1%	-1%	-5	-23%	?
